Each structure is given as a SMILES string. Records with an inconclusive call do not appear. Active and inactive are the calls of the source. The calls were made as follows: active = hit-call score of the fitted dose curve at least 0.9, where 1 is the maximum; inconclusive = response in the unintended direction; inactive = score below 0.9.

Assay [1] has as its target human Protein Tyrosine Phosphatase Non-receptor Type 4 (PTPN4), PTPN4 (gene 5775) (UniProt P29074). As to the kind of experiment: NVS_ENZ_hPTPN4: NovaScreen (NVS) Enzymatic Assay for human Protein Tyrosine Phosphatase Non-receptor Type 4 (PTPN4) (AID 2283208). A digest of the protocol: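 Cell-free assay of PTPN4 expressed in Sf9 cells, using a fluorescent substrate with product separated by mobility shift; read 1.33 h after dosing. Single-point screen at 25 uM, then concentration-response up to 50 uM. Loss of signal relative to DMSO.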

For assay [2], the target named is human Protein Tyrosine Phosphatase Non-receptor Type 9 (PTPN9), PTPN9 (gene 5780) (UniProt P43378). As to the kind of experiment: NVS_ENZ_hPTPN9: NovaScreen (NVS) Enzymatic Assay for human Protein Tyrosine Phosphatase Non-receptor Type 9 (PTPN9) (AID 2283209). A digest of the protocol:
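Sf9-expressed enzyme in a cell-free assay, fluorescence read 1.33 h after dosing with mobility-shift separation of substrate and product. Tested at 25 uM in duplicate, then up to 50 uM; signal loss versus DMSO.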

In assay [3] the target is human Rho Associated Coiled-coil Containing Protein Kinase 1 (ROCK1), ROCK1 (gene 6093) (UniProt Q13464). Kind of assay: NVS_ENZ_hROCK1: NovaScreen (NVS) Enzymatic Assay for human Rho Associated Coiled-coil Containing Protein Kinase 1 (ROCK1) (AID 2283214). In short, it runs like this: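 Cell-free recombinant human ROCK1 activity assay; fluorescent substrate and product separated by electrophoretic mobility shift, read 1 h after dosing. Screened in duplicate at 25 uM; loss of signal versus DMSO baseline scored as inhibition.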

For assay [4], the target named is human Tropomyosin Receptor Kinase A (TRKA), NTRK1 (gene 4914) (UniProt P04629). As to the kind of experiment: NVS_ENZ_hTrkA: NovaScreen (NVS) Enzymatic Assay for human Tropomyosin Receptor Kinase A (TRKA) (AID 2283224). A digest of the protocol: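 Recombinant human TrkA activity read after 1 h by fluorescence with electrophoretic mobility shift separating substrate and product. Primary screen in duplicate at 25 uM; actives were rerun in concentration-response up to 50 uM. Loss of signal versus DMSO.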

The target of assay [5] is human Raf-1 Proto-Oncogene, serine/threonine Kinase (RAF1), RAF1 (gene 5894) (UniProt P04049). As to the kind of experiment: NVS_ENZ_hRAF1: NovaScreen (NVS) Enzymatic Assay for human Raf-1 Proto-Oncogene, serine/threonine Kinase (RAF1) (AID 2283216). In short, it runs like this:
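Cell-free recombinant kinase with specific fluorescent substrate, product separated by electrophoretic mobility shift; read 1 h after dosing. Primary screen at 25 uM in duplicate; hits then run in concentration-response up to 50 uM, fitted as loss of signal versus DMSO.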

For assay [6], the target named is human Protein Tyrosine Phosphatase Non-receptor Type 6 (PTPN6), PTPN6 (gene 5777) (UniProt P29350). As to the kind of experiment: NVS_ENZ_hPTPN6: NovaScreen (NVS) Enzymatic Assay for human Protein Tyrosine Phosphatase Non-receptor Type 6 (PTPN6) (AID 2283210). In short, it runs like this:
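Cell-free assay with recombinant PTPN6 expressed in SF9 cells, fluorescent substrate, product separated from substrate by electrophoretic mobility shift; read 1.33 hours after dosing. Primary screen in duplicate at 25 uM, actives retested in concentration series; DMSO baseline.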

Assay [7] concerns the target human Sirtuin 3 (SIRT3), SIRT3 (gene 23410) (UniProt Q9NTG7). As to the kind of experiment: NVS_ENZ_hSIRT3: NovaScreen (NVS) Enzymatic Assay for human Sirtuin 3 (SIRT3) (AID 2283222). In short, it runs like this: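 Cell-free enzyme assay with recombinant protein and fluorescent substrate, product separated by electrophoretic mobility shift; read 1 hour after dosing. Screened in duplicate at 25 uM, then singleton concentration-response up to 50 uM; loss of signal versus DMSO.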

Assay [8] deals with human Protein Tyrosine Phosphatase Non-receptor Type 2 (PTPN2), PTPN2 (gene 5771) (UniProt P17706). As to the kind of experiment: NVS_ENZ_hPTPN2: NovaScreen (NVS) Enzymatic Assay for human Protein Tyrosine Phosphatase Non-receptor Type 2 (PTPN2) (AID 2283207). A digest of the protocol:
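Cell-free recombinant enzyme with fluorescent substrate, product separated by electrophoretic mobility shift; read 1 h after dosing. Primary screen single concentration (25 uM) in duplicate; actives followed in concentration series; loss of signal versus DMSO.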

Assay [9] concerns the target human Protein Tyrosine Phosphatase Receptor Type B (PTPRB), PTPRB (gene 5787) (UniProt P23467). As to the kind of experiment: NVS_ENZ_hPTPRB: NovaScreen (NVS) Enzymatic Assay for human Protein Tyrosine Phosphatase Receptor Type B (PTPRB) (AID 2283211). In short, it runs like this: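 Recombinant human PTPRB with a fluorescent substrate, product separated by electrophoretic mobility shift; read 1 h after dosing. Primary screen in duplicate at 25 uM; actives then retested in concentration series; loss of signal versus DMSO.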

In assay [10] the target is human Protein Tyrosine Phosphatase Receptor Type M (PTPRM), PTPRM (gene 5797) (UniProt P28827). Kind of assay: NVS_ENZ_hPTPRM: NovaScreen (NVS) Enzymatic Assay for human Protein Tyrosine Phosphatase Receptor Type M (PTPRM) (AID 2283215). In short, it runs like this:
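Cell-free recombinant PTPRM with fluorogenic substrate; product separated from substrate by electrophoretic mobility shift and read by fluorescence, 1.33 h after dosing. Primary screen single concentration (25 uM) in duplicate; actives retested in concentration series; loss of signal versus DMSO.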

The target of assay [11] is Tyrosine-protein phosphatase non-receptor type 13 (Homo sapiens) (UniProt Q12923). Kind of assay: NVS_ENZ_hPTPN13: NovaScreen (NVS) Enzymatic Assay for human Protein Tyrosine Phosphatase Non-receptor Type 13 (PTPN13) (AID 2283205). In short, it runs like this: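 Cell-free assay of recombinant human PTPN13 with a fluorescent substrate, product separated by electrophoretic mobility shift and read 0.5 h after dosing. Primary screen at 25 uM in duplicate, then concentration-response up to 50 uM. Loss of signal fitted against DMSO.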

Assay [12] addresses human Sirtuin 2 (SIRT2), SIRT2 (gene 22933) (UniProt Q8IXJ6). As to the kind of experiment: NVS_ENZ_hSIRT2: NovaScreen (NVS) Enzymatic Assay for human Sirtuin 2 (SIRT2) (AID 2283217). In short, it runs like this:
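Cell-free recombinant human SIRT2, fluorescent substrate with product separated by electrophoretic mobility shift, 1 hr. Screened in duplicate at 25 uM; hits rerun singly in concentration-response up to 50 uM, relative to DMSO.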

Assay [13] concerns the target Tyrosine-protein phosphatase non-receptor type 14 (Homo sapiens) (UniProt Q15678). As to the kind of experiment: NVS_ENZ_hPTPN14: NovaScreen (NVS) Enzymatic Assay for human Protein Tyrosine Phosphatase Non-receptor Type 14 (PTPN14) (AID 2283206). In short, it runs like this:
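Cell-free recombinant human PTPN14 with fluorescent substrate, read 0.5 h after dosing by fluorescence and electrophoretic mobility shift separating substrate from product. Primary screen at 25 uM in duplicate; hits run to 50 uM maximum; loss of signal versus DMSO.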

Assay [14] has as its target human Tyrosine Protein Kinase Receptor Tie-2 (Tie2), TEK (gene 7010) (UniProt Q02763). Kind of assay: NVS_ENZ_hTie2: NovaScreen (NVS) Enzymatic Assay for human Tyrosine Protein Kinase Receptor Tie-2 (Tie2) (AID 2283225). In short, it runs like this: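 Recombinant human Tie2 kinase activity was read cell-free by fluorescence with electrophoretic mobility shift, 1 hour after dosing. The screen used 25 uM in duplicate, then concentration-response up to 50 uM. Signal loss was scored against DMSO.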

Assay [15] has as its target Tyrosine-protein phosphatase non-receptor type 12 (Homo sapiens) (UniProt Q05209). Kind of assay: NVS_ENZ_hPTPN12: NovaScreen (NVS) Enzymatic Assay for human Protein Tyrosine Phosphatase Non-receptor Type 12 (PTPN12) (AID 2283204). In short, it runs like this: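 Single-concentration duplicates (25 uM) preceded singleton concentration-response up to 50 uM for chemicals passing threshold. Cell-free recombinant PTPN12 activity was read 1.33 h after dosing via fluorescence after mobility-shift separation; loss of signal versus DMSO.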

Assay [16] concerns the target human Protein Tyrosine Phosphatase Receptor Type F (PTPRF), PTPRF (gene 5792) (UniProt P10586). Kind of assay: NVS_ENZ_hPTPRF: NovaScreen (NVS) Enzymatic Assay for human Protein Tyrosine Phosphatase Receptor Type F (PTPRF) (AID 2283213). A digest of the protocol:
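Cell-free fluorescence enzyme assay with recombinant protein and substrate; product separated by electrophoretic mobility shift. Read 1 h after dosing, single 25 uM duplicate screen, then concentration-response up to 50 uM; loss of signal vs DMSO.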

The target in assay [17] is human SRC Proto-Oncogene, Non-receptor Tyrosine Kinase (SRC), SRC (gene 6714) (UniProt P12931). As to the kind of experiment: NVS_ENZ_hSRC: NovaScreen (NVS) Enzymatic Assay for human SRC Proto-Oncogene, Non-receptor Tyrosine Kinase (SRC) (AID 2283223). In short, it runs like this:
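Cell-free kinase activity assay with fluorescent substrate, product separated by electrophoretic mobility shift, read 1 h after dosing. Duplicate single point at 25 uM, then concentration-response up to 50 uM; loss of signal versus DMSO.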

In assay [18] the target is human Vascular Endothelial Growth Factor Receptor 1 (VEGFR1), FLT1 (gene 2321) (UniProt P17948). As to the kind of experiment: NVS_ENZ_hVEGFR1: NovaScreen (NVS) Enzymatic Assay for human Vascular Endothelial Growth Factor Receptor 1 (VEGFR1) (AID 2283226). In short, it runs like this: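 Cell-free assay of recombinant human VEGFR1 kinase with substrate, measured 1 h after dosing; fluorescence with electrophoretic mobility-shift separation of substrate and product, referenced to DMSO; primary screen at 25 uM in duplicate, actives then run in concentration series.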

Chain of human Protein Tyrosine Phosphatase Non-receptor Type 6 (PTPN6), PTPN6 (gene 5777) (P29350 whole entry, looked up): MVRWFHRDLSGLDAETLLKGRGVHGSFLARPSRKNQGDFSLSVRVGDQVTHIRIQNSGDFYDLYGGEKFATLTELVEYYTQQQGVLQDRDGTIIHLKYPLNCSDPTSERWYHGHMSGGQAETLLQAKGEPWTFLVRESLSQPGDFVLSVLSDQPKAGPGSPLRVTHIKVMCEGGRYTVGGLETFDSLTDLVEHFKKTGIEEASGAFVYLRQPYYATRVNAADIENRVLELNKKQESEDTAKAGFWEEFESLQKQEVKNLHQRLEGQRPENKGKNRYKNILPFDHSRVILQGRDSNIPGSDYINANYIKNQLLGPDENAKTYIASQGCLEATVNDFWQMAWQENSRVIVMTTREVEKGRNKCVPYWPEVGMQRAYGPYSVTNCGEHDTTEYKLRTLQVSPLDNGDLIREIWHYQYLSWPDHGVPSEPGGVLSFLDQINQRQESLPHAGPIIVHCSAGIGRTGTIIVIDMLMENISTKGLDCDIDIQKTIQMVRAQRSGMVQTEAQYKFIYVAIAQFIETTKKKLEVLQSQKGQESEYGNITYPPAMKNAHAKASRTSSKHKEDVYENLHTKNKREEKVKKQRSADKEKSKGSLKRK
Chain of human Raf-1 Proto-Oncogene, serine/threonine Kinase (RAF1), RAF1 (gene 5894) (P04049 whole entry, looked up): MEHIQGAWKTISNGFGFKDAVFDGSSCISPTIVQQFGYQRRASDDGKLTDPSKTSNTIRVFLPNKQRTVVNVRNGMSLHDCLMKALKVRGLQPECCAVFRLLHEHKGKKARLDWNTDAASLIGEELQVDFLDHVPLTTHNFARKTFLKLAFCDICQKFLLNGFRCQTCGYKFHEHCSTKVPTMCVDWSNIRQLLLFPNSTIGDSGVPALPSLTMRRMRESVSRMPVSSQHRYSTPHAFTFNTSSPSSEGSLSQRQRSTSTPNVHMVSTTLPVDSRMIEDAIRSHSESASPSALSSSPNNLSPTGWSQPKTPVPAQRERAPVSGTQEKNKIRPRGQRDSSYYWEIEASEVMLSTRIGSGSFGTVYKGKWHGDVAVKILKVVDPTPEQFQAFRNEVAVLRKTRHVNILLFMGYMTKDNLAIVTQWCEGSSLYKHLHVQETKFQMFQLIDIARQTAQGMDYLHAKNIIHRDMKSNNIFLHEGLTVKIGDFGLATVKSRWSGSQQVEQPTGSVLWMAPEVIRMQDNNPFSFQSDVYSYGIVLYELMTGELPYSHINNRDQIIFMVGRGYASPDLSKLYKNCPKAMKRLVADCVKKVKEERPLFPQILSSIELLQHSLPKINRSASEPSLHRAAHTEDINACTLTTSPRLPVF
Chain of human Protein Tyrosine Phosphatase Receptor Type M (PTPRM), PTPRM (gene 5797) (P28827 whole entry, looked up): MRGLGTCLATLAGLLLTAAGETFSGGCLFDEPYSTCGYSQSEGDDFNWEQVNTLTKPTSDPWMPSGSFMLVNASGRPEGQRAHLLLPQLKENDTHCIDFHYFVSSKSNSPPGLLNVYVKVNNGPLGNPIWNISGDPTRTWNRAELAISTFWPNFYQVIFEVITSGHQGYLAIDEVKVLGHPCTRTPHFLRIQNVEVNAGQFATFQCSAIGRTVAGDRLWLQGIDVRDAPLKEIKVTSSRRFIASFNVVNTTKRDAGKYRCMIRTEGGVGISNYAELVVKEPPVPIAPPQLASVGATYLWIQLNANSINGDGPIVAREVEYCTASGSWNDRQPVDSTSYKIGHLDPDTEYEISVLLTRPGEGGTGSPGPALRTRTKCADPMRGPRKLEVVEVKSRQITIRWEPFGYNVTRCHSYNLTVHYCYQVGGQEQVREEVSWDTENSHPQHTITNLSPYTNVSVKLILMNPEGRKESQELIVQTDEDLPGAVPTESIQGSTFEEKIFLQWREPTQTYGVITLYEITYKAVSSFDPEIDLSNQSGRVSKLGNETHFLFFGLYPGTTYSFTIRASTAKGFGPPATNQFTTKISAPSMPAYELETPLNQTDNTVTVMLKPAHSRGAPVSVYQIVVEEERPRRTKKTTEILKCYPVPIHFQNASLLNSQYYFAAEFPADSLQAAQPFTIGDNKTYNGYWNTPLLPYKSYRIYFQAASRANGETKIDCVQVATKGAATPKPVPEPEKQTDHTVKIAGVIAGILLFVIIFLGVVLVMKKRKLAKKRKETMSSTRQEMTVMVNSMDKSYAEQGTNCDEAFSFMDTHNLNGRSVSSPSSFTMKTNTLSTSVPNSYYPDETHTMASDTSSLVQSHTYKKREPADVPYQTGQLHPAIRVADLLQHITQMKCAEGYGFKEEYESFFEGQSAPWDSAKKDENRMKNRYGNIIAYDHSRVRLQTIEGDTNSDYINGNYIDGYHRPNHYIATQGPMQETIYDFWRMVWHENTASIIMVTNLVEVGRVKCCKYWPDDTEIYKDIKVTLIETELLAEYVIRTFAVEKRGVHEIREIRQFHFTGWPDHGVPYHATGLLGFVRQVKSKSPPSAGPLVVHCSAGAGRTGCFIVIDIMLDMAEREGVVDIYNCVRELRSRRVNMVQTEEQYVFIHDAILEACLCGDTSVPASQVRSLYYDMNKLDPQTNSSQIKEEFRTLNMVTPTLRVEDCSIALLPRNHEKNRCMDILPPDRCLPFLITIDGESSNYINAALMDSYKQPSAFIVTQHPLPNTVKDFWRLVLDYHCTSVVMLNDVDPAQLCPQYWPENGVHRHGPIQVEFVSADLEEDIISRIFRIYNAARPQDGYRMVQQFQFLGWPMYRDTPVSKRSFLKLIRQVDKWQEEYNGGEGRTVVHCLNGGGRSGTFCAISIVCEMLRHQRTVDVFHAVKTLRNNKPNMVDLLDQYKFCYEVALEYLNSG
Chain of human Protein Tyrosine Phosphatase Non-receptor Type 9 (PTPN9), PTPN9 (gene 5780) (P43378 whole entry, looked up): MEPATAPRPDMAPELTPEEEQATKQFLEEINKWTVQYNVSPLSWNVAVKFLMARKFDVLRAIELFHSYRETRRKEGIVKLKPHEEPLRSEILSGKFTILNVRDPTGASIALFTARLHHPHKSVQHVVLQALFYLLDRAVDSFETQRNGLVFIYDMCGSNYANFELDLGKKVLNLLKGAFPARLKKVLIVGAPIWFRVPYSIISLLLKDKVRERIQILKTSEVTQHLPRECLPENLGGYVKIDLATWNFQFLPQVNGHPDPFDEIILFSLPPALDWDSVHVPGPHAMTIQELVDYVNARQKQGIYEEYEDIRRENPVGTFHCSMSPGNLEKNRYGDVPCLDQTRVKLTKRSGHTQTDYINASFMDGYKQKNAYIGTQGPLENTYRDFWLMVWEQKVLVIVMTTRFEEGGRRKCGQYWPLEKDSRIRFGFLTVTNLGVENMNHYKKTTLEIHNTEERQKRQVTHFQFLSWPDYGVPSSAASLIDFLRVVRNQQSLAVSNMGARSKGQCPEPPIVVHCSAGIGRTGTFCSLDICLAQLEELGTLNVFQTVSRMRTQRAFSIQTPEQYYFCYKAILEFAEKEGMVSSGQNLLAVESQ
Chain of human Sirtuin 3 (SIRT3), SIRT3 (gene 23410) (Q9NTG7 whole entry, looked up): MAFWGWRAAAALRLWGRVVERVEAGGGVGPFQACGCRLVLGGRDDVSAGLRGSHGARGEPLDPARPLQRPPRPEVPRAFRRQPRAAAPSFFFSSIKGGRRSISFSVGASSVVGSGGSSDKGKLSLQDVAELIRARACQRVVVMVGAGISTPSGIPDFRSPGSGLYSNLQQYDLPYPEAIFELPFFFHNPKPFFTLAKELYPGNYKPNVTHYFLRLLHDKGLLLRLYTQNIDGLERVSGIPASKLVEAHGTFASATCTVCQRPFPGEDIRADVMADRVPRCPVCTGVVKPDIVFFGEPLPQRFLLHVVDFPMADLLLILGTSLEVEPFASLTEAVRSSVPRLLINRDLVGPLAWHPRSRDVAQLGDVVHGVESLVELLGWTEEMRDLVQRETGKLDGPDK
Chain of human Protein Tyrosine Phosphatase Non-receptor Type 4 (PTPN4), PTPN4 (gene 5775) (P29074 whole entry, looked up): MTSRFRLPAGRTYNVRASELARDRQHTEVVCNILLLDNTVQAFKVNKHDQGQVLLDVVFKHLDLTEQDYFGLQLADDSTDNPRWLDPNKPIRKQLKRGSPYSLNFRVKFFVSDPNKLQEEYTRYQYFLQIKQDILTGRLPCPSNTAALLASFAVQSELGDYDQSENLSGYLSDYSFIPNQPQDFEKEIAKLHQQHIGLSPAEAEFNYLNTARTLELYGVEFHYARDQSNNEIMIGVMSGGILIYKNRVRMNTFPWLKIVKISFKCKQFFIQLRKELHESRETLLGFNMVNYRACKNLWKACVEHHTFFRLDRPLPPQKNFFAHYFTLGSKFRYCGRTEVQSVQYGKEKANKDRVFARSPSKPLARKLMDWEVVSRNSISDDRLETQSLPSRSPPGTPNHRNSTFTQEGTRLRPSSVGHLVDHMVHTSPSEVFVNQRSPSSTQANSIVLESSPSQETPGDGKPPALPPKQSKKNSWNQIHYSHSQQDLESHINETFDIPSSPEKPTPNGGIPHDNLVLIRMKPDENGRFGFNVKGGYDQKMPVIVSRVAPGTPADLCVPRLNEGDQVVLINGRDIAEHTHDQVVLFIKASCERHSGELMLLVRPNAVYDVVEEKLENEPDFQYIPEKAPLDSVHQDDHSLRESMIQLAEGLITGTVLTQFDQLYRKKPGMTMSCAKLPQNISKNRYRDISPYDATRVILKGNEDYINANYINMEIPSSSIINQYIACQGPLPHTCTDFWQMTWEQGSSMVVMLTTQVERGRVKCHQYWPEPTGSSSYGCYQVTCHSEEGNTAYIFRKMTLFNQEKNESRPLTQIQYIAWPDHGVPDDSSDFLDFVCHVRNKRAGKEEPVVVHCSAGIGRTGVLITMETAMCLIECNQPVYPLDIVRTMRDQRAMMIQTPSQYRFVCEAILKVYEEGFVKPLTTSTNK
Chain of human Sirtuin 2 (SIRT2), SIRT2 (gene 22933) (Q8IXJ6 whole entry, looked up): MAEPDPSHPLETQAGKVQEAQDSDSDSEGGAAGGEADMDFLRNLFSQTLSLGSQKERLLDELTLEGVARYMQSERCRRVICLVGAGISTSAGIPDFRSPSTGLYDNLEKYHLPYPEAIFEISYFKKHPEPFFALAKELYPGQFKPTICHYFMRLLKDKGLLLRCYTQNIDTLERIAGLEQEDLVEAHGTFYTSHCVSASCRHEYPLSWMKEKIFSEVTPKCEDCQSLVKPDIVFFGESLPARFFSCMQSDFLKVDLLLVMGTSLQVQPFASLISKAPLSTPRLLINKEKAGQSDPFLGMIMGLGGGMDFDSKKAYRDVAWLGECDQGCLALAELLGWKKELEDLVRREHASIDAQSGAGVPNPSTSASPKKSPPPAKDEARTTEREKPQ

For the molecule `N#Cc1cc(Br)c(O)c(Br)c1`, the molecule was classed as inactive in assay [1], in assay [2], in assay [3] and in [4].
As for `CNC(=O)ON=CC(C)(C)SC`, the molecule was called inactive in [5].
In the case of `C=CCC1=C(C)C(OC(=O)C2C(C=C(C)C)C2(C)C)CC1=O` (stereo not given), the molecule was classed as inactive in assay [2], in [6], in assay [5] and in [7].
Turning to `COc1nc(C)nc(NC(=O)NS(=O)(=O)c2ccccc2Cl)n1`, the call in assay [8], in assay [1], in [2], in assay [9] and in [10] was inactive.
The term AC50 denotes the concentration giving half of the maximal activity seen. As to `CO/C=C(/C(=O)OC)c1ccccc1Oc1cc(Oc2ccccc2C#N)ncn1`, in assay [11], the AC50 is 0.113 µM (active). Further, the result in assay [12], in assay [7] and in assay [4] was inactive.
As to `CC1COC(Cn2cncn2)(c2ccc(Oc3ccc(Cl)cc3)cc2Cl)O1` (stereo not given), the result in assay [3] and in [7] was inactive.
With `COc1nc(NC(C)C)nc(NC(C)C)n1`, the result in assay [9] was inactive.
As for `CCCCOC(=O)c1ccccc1C(=O)OCCCC`, the call in assay [13], in assay [6], in assay [5] and in [14] was inactive.
`CNC(=S)S`: the call in assay [15], in assay [13], in assay [8], in [6], in assay [9] and in assay [10] was inactive. The molecule was classed as inactive in assay [17] and in [14]. Further, the AC50 was 13.5 µM (active) in [2] and 15.5 µM (active) in assay [16].
For the molecule `CCc1nn(C)c(C(=O)NCc2ccc(C(C)(C)C)cc2)c1Cl`, the call in [1] and in [7] was inactive. Further, the concentration at half-maximal activity (AC50) in [2] is 16.4 µM (active).
Consider `CCON=C(CC)C1=C(O)CC(c2c(C)cc(C)cc2C)CC1=O` (stereo not given), for which the outcome in assay [5] was inactive.
Consider `COc1cnc(OC)n2nc(NS(=O)(=O)c3c(OCC(F)F)cccc3C(F)(F)F)nc12`, for which, in assay [18], the call was inactive.

Source of the values: PubChem BioAssay (EPA / NIEHS).
